MCF10A rerep = A quantitative high throughput screen for small molecules that induce DNA re-replication in MCF 10a normal breast cells. MCF 10A DNA re-replication, Hoechst nuclear intensity, 48 h. Potency, µM (top dose mostly 46.1 µM), without a hit: top-dose activity, positive = re-replication, most hits filed as activators. 350,000 tested, 2.9% active; further: potency means the concentration at half of the fitted maximal effect; % of control where 0% means no effect; nearly all actives have a fitted effect of over 50% in size
IL1B secr inh = qHTS for Inhibitors of Inflammasome Signaling: IL-1-beta AlphaLISA Primary Screen; 360,000 tested, 4.7% active; THP-1 LPS/ATP IL-1B secretion, AlphaLISA, 16 h; hits give low values; activity change, % at 57.5 µM; in the data active means activity change below about -50%; inconclusive means mostly about -30% to -49%; further: on the % scale 0 is the no-effect control and ±100 the full control effect
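THP-1 cells pretreated 1 hr with compounds (up to 57.5 uM final), then stimulated with LPS (250 ng/mL final) plus ATP (1.25 mM final); secreted IL-1B measured by AlphaLISA after 16 hr, decreased signal indicating inhibition.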
PINK1 expr mod = A Quantitative High throughput Screen to Identify Chemical Modulators of PINK1 Expression | 410,000 tested, 0.2% active | AID 624263, 2012 | Potency, µM (doses to about 76.6 µM), inactives show top-dose activation (PINK1 increase), actives largely listed as activators | PINK1 immunofluorescence, high-content cytometry, 24 h; active means well fitted activation curve with a large enough effect; inconclusive means small, poorly fitted or top-dose-only effect; cell line not stated here; further: potency means the concentration at half of the fitted maximal effect; % of control where 0% means no effect; nearly all actives have a fitted effect of over 65% in size
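A stable cell line was treated with compounds at 5 concentrations for 24 hours, with CCCP as control. PINK1 levels and mitochondrial localization were measured by immunofluorescence with mitochondrial, cell and nuclear markers after fixation, read by laser-scanning cytometry.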
ATXN viability = Viability Counterscreen for Primary qHTS for Inhibitors of ATXN expression. S2 cells (HEK-293 line with an ATXN2-luciferase reporter) viability, CellTiter-Fluor protease fluorescence, 24 h. Potency, µM (top dose mostly 56.7 µM), actives largely listed as cytotoxic. 400,000 tested, 0.49% active. AID 651635, 2014; further: potency means the concentration at half of the fitted maximal effect; nearly all actives have a fitted effect of over 40% in size
ATXN2 expr inh = Primary qHTS for Inhibitors of ATXN expression; HEK-293 ATXN2-luciferase reporter, luminescence, 24 h; Potency, µM (highest dose often 57 µM), for inactives: top-dose activity change, negative = inhibition, hits mostly inhibitors; 360,000 tested, 0.72% active; further: potency means the concentration at half of the fitted maximal effect; on the % scale 0 is the no-effect control and ±100 the full control effect; nearly all actives have a fitted effect of over 55% in size
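qHTS (up to 57 uM final) was run with 24 h compound exposure of reporter cells at 37 °C. Each well was multiplexed: SteadyGlo luminescence measured ATXN2-luciferase expression after a fluorogenic Gly-Phe-AFC viability readout (25 uM final).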
SW480 rerep = A quantitative high throughput screen for small molecules that induce DNA re-replication in SW480 colon adenocarcinoma cells; SW480 DNA re-replication, Hoechst DNA content imaging, 48 h; Potency, µM (titrated, usually from 46.1 µM), for inactives: top-dose re-replication activation, actives largely listed as activators; 340,000 tested, 1.8% active; further: potency means the concentration at half of the fitted maximal effect; % of control where 0% means no effect; nearly all actives have a fitted effect of over 55% in size
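DNA re-replication was detected as more nuclei of elevated Hoechst intensity after 48 hr exposure to compound (23 nL pinned per well of 250 cells).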
* hit, by the source's call; i = inactive; ? = inconclusive; . = no result shown; [ ] = remark or other dose. Sampled rows, rich in hits. Any-hit rate of the full collection: about 7.1%. Unless noted, the call rests on the fitted dose curve; in most records, active means well fitted curve in the direction sought with a large enough effect; inconclusive means small, poorly fitted or top-dose-only effect, or another doubt; inactive means no such curve, though single readings can be large; an effect the other way counts as inactive or inconclusive.

SMILES | MCF10A rerep | IL1B secr inh | PINK1 expr mod | ATXN viability | ATXN2 expr inh | SW480 rerep
NC(=O)C[N+]1(CC#CC(O)(c2ccccc2)c2ccccc2)CCCC1 | ? | -7 | 1% | i | -21% | -3%
CC1COC2(c3ccccc3Cl)c3cc(Cl)ccc3NC(=O)CN12 (stereo not given) | . | . | . | i | 4% | .
N[C@@H](Cc1ccc(Oc2cc(I)c(O)c(I)c2)c(I)c1)C(=O)O | . | . | . | i | 3% | .
CC(C)C[C@H]1CN([C@@H](CC(C)C)CN2CCCC2CN2C(=S)NC[C@@H]2Cc2ccc(O)cc2)C(=S)N1CC1CCCCCC1 (stereo not given in full) | ? | ? | 0% | i | 10% | -36%
CCOc1cc2c(cc1OCC)-n1cccc1C(c1ccc(OC)cc1)NC2 (stereo not given) | ? | -63* | ? | i | -13% | ?
O=C(Cc1c(O)c2ccccc2oc1=O)c1ccc(F)cc1 | 0% | 3 | 1% | ? | 17% | -8%
CCOC(=O)[C@]12Cc3ccccc3[C@H]1N(Cc1ccccc1)C(=O)c1cc(F)c(F)cc12 | . | -67* | 1% | ? | ? | .
C=Cc1cc(OC)c2c(c1)c(=O)oc1c2cc(OC)c2c(O)ccc(C3OC(C)C(O)C(C)(O)C3O)c21 (stereo not given) | 3.7µM* | -100* | -7% | i | 1.7µM* | 8.2µM*
O=c1c2ccccc2nc(/C=C\c2ccccc2[N+](=O)[O-])n1-c1ccccc1O | ? | -98* | -2% | ? | -1% | ?
COc1ccc(-c2cc(-c3ccccc3)[n+](C)c(-c3ccccc3)c2)cc1 | 13% | -90* | ? | i | 8.9µM* | ?
C[N+]1([O-])[C@@H]2CC[C@H]1CC(OC(=O)C(CO)c1ccccc1)C2 (stereo not given in full) | . | . | . | i | . | .
CC(=O)O[C@@]12CO[C@@H]1C[C@H](O)[C@@]1(C)C(=O)[C@H](O)C3=C(C)[C@@H](OC(=O)[C@H](O)[C@@H](NC(=O)c4ccccc4)c4ccccc4)C[C@@](O)([C@@H](OC(=O)c4ccccc4)C12)C3(C)C (stereo not given in full) | ? | 15 | 7% | i | -13% | 2.6µM*
C=CCN1C(=O)/C(=C\c2ccc(N3CCOCC3)o2)C(=O)NC1=S | ? | 7 | 2% | i | 6% | 5%
CC(O)CN1CCN(CC(=O)[O-])CCN(CC(=O)[O-])CCN(CC(=O)[O-])CC1.[Gd+3] (stereo not given) | . | . | . | i | 8% | .
O=C1/C(=C/c2cccc([N+](=O)[O-])c2)N2CCC1CC2 | 2% | -68* | 1% | i | 1% | 2%
CC(C)(COC(=O)C(c1ccccc1)c1ccccc1)CN1CCOCC1 | ? | -7 | ? | i | 0% | 12%
Cc1cccc(NP(=O)(Oc2ccccc2)Oc2ccccc2)c1C | ? | -89* | 1% | i | -10% | ?
CSc1cccc(NC(=O)C2CCN(C(=O)c3cnn(-c4ccccc4)c3-n3cccc3)CC2)c1 | . | . | 1% | ? | ? | .
O=C(O)c1ccc(=O)[nH]c1 | . | . | . | i | 12% | .
CCOC(=O)/C=C(C)/C=C/CC(C)CCCC(C)C (stereo not given) | 0% | . | . | . | . | -1%
N#Cc1ccc(CN2CCC3(CC2)CCN(C(=O)Oc2ccccc2)CC3)cc1 | . | . | -1% | . | . | .
CCOC(=O)c1c(N)n(CCCOC(=O)c2ccco2)c2nc3ccccc3nc12 | ? | 135 | -2% | i | ? | ?
Nc1c(C(=O)NC2CCCC2)c2nc3ccccc3nc2n1CC1CCCO1 (stereo not given) | 7.3µM* | ? | -2% | i | -6% | 15µM*
C[n+]1c2cc(N)ccc2cc2ccc(N)cc21 | 3% | -108* | 1% | . | 3.2µM* | -158%
C[C@]12CC[C@H](O)C[C@H]1CCC1C2CC[C@]2(C)[C@@H](c3ccc(=O)oc3)C[C@H]3O[C@]132 (stereo not given in full) | 13µM* | . | -1% | . | . | ?
SMILES | MCF10A rerep | IL1B secr inh | PINK1 expr mod | ATXN viability | ATXN2 expr inh | SW480 rerep
O=C(c1ccco1)N1CCC[C@@]2(CCN(Cc3ccncc3)C2)C1 | . | . | -1% | . | . | .
CC(C)NC(=O)N1CCC2(CC1)CCN(C(=O)Oc1ccccc1)CC2 | . | . | 2% | . | . | .
Cc1sc2c(c1C)C(c1ccc(Cl)cc1)=N[C@@H](CC(=O)OC(C)(C)C)c1nnc(C)n1-2 | . | . | . | . | 10% | .
CN1CC(C(=O)c2ccccc2)C(c2ccccc2)C1 (stereo not given) | -10% | -13 | 0% | i | 2% | 10%
COc1ccc(CCNCc2c(OC)ccc3ccccc23)cc1 | 2% | -64* | 9% | i | . | 0%
CN1CSC(=S)N(C)C1 | 0% | -95* | -3% | i | -18% | ?
CCN(Cc1ccccc1)C(=O)Cn1c(=O)oc2ccccc21 | -55% | 8 | 0% | i | -22% | -1%
O=c1[nH]c(O)c(N=Nc2cc([N+](=O)[O-])ccc2O)c(=O)[nH]1 | -28% | 1 | 1% | 9.5µM* | 4% | -19%
Cc1ccc(O)c(C(=O)c2cc(C(=O)NCCC(C)C)c(=O)n(CCC(C)C)c2)c1 | ? | -56* | -3% | ? | -31% | ?
CN1CCN(c2cccc3c2C(=O)c2ccccc2C3=O)CC1 | -1% | -60* | 0% | ? | ? | -2%
C[C@H]1CCC[C@@H](O)CCC/C=C/c2cc(O)cc(O)c2C(=O)O1 | 10µM* | ? | -7%[38.3 µM] | ? | 14µM* | ?
CCN1C[C@]2(C)CC[C@H](OC)[C@@]34[C@@H]2[C@H](OC(C)=O)[C@]2(OCO[C@@]25C[C@@H](OC)[C@@H]2C[C@@]3(O)[C@H]5[C@@H]2OC)[C@H]14 | . | . | . | i | . | .
CN(C)CC(C(=O)Cc1ccccc1)c1ccccc1 (stereo not given) | 13µM* | -96* | -5% | . | ? | 4.6µM*
CC1(C)C[C@H]2C=C(C=O)[C@]3(C=O)C[C@]3(C)[C@H]2C1 | 2.1µM* | -108* | -1% | 7.1µM* | 3.5µM* | 9.2µM*
CC(C)(C)N1CC(C(=O)c2ccccc2)C1c1ccccc1 (stereo not given) | 29% | -80* | 6% | i | 10% | -1%
c1csc(CN2CCC3(CCNCC3)CC2)n1 | . | . | -1% | . | . | .

Screening results as filed in PubChem BioAssay.
